About 1,300 (81%) of roughly 1,600 compounds were called active. How the calls were made is not given here. The set was probably picked from earlier hits. A selection follows. Results with a measured potency or affinity are listed apart.

A short description of this test: control 3'UTR Renilla luciferase suppression, dose response, counter-screen for Shn3 inhibitor project, cell-based, Clone20-Shn3RL, cherry-picked (AID 624133).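 Further: 0% = neutral control wells and -100% = positive control wells.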 The note with it: Clone20-Shn3RL cells, Renilla luciferase luminescence, 24 h; at 35 µM (top of the series) unless noted.
Turning to `CCOC(=O)C1CCN(c2cc3c(cc2NC(=O)c2ccccc2Br)n(C)c(=O)n3C)CC1`, the activity change, negative = inhibition is -4.54%.

`COc1ccc(NC(=O)CCOc2cc(C)ccc2C)cc1S(=O)(=O)N1CCCCC1`: the activity change, negative = inhibition stood at 267%.

Turning to `COc1cc(OC)cc(C(=O)OCC(=O)Nc2ccc(F)cc2F)c1`, the activity change, negative = inhibition is 11.1%.

In the case of `CCOc1ccc(Br)cc1C1=CC(=O)C[C@H](c2ccc(OC)cc2)C1`, the activity change, negative = inhibition came to 133%.

For `COc1ccc(-c2cc3nc(C)n(N)c(=O)c3s2)cc1`, the activity change, negative = inhibition came out at 13%.

On to `CCSc1nnc(NC(=O)c2nc(S(=O)(=O)Cc3ccc(F)cc3)ncc2Cl)s1`, for which the activity change, negative = inhibition was -75%.

For `c1ccc(-c2cc(CSc3nc4ccccc4[nH]3)on2)cc1`, the activity change, negative = inhibition was -121%.

As to `COc1ccccc1-n1c(SCC(=O)Nc2cc(C)on2)nc2c(c1=O)SCC2`, the activity change, negative = inhibition came to 58.3%.

Consider `CSCCC(NC(=O)c1ccccc1)C(=O)OCC(=O)N(C)CCC#N` (stereo not given), for which the activity change, negative = inhibition worked out at 16.7%.

Turning to `CN(CC(=O)Nc1ccccc1Cl)C(=O)c1cccc(S(=O)(=O)N2CCN(c3ccccc3)CC2)c1`, the activity change, negative = inhibition is -11.9%.

With `Cc1cc(C(=O)COc2cccnc2[N+](=O)[O-])c(C)n1-c1ccccc1`, the activity change, negative = inhibition was -74.4%.

For the compound `CNS(=O)(=O)c1cccc(C(=O)OCc2cc(C(C)=O)ccc2OC)c1`, the activity change, negative = inhibition was 329%.

For `COc1ccc(OC)c(NC(=O)c2cc(-c3cc(F)ccc3OCC3CCCO3)n[nH]2)c1` (stereo not given), the activity change, negative = inhibition stood at 26.4%.

In the case of `Cc1ccccc1N/C(=N/S(=O)(=O)c1ccccc1)c1ccc(F)cc1`, the activity change, negative = inhibition worked out at 55.6%.

`CCC12CN(S(=O)(=O)c3ccc(C)cc3)CC(CC)(CN(S(=O)(=O)c3ccc(C)cc3)C1)C2=O`: the activity change, negative = inhibition was 154%.

As to `COc1ccc(C(O)c2nc(-c3cccc(F)c3)cs2)cc1` (stereo not given), the activity change, negative = inhibition was 45.8%.

As to `O=C(c1n[nH]c(=O)c2ccccc12)N1CCN(C2c3ccccc3-c3ccccc32)CC1`, the activity change, negative = inhibition was -59.1%.

For `Cc1ccc(NC(=O)NCCCN2CCOCC2)cc1`, the activity change, negative = inhibition was -95.8%.

On to `CCOc1ccc(NS(=O)(=O)c2cc(C(=O)NCCN3CCOCC3)ccc2C)cc1`, for which the activity change, negative = inhibition was found to be 360%.

Turning to `O=C(Cc1ccccc1)NCCS(=O)c1ccc(Cl)cc1` (stereo not given), the activity change, negative = inhibition is 58.3%.

As for `CC(C)(CNC(=O)c1ccc(Cl)c(S(=O)(=O)N2CCc3ccccc3C2)c1)N1CCOCC1`, the activity change, negative = inhibition is -44.4%.

Consider `CCN(CC)S(=O)(=O)c1ccc(N2CCOCC2)c(NC(=O)c2nn(C(C)C)c(=O)c3ccccc23)c1`, for which the activity change, negative = inhibition was -4.17%.

On to `Cc1ccc(OC(=O)CCC(=O)Oc2ccc(C)cc2C)c(C)c1`, for which the activity change, negative = inhibition was 70.8%.

Turning to `CC(C)C[C@@H](CO)N(Cc1ccccc1)S(=O)(=O)N(Cc1ccccc1)[C@H](CO)CC(C)C`, the activity change, negative = inhibition was -80%.

As to `O=C(Nc1ccccc1)Nc1cc(OCC(F)(F)F)cc(OCC(F)(F)F)c1`, the activity change, negative = inhibition worked out at 0%.

On to `O=C(NCCCn1ccnc1)C(=O)NCC1OCCCN1S(=O)(=O)c1ccccc1` (stereo not given), for which the activity change, negative = inhibition came to 8.33%.

On to `Cc1cc(S(=O)(=O)NCc2ccncc2)c(C)cc1Br`, for which the activity change, negative = inhibition was determined as 275%.

Consider `Cc1ccc(S(=O)(=O)NCc2ccncc2)cc1C`, for which the activity change, negative = inhibition came to 25%.

Regarding `CC(=O)N1CCOc2cc(S(=O)(=O)NCc3ccc(F)cc3)c(C)cc21`, the activity change, negative = inhibition was determined as 179%.

On to `COCc1nn2c(N)c(C#N)cnc2c1-c1ccccc1`, for which the activity change, negative = inhibition was determined as 16.7%.

Regarding `CC(=O)OCC(=O)[C@@]1(O)CC[C@H]2[C@@H]3CCC4=CC(=O)CC[C@]4(C)[C@H]3C(=O)C[C@@]21C`, the activity change, negative = inhibition worked out at 12.2%.

For the compound `CC(NNC(=S)N1CCN(c2ccccn2)CC1)c1nccc2ccccc12` (stereo not given), the activity change, negative = inhibition was 300%.

`Cc1c(C)c2ccc(OCC(=O)Nc3ccccn3)c(C)c2oc1=O`: the activity change, negative = inhibition stood at 107%.

Take `Cc1ccc(S(=O)(=O)NCCc2cc3ccc(C)cc3[nH]c2=O)cc1`: the activity change, negative = inhibition was 33.6%.

Take `Cc1cc(C(=O)COC(=O)c2ccccc2O)c(C)n1Cc1cccs1`: the activity change, negative = inhibition is -4.54%.

Consider `CN=C1c2cc3cc(OC)ccc3n2CCN1Cc1ccccc1`, for which the activity change, negative = inhibition was determined as 64.3%.

Regarding `COc1ccc(OC)c(NC(=O)CN(Cc2ccc(F)cc2)C2CCCCC2)c1`, the activity change, negative = inhibition was -40%.

Turning to `CC(C)(C)c1nc(NCCN2CCOCC2)c2nnn(Cc3ccccc3Cl)c2n1`, the activity change, negative = inhibition was -45.5%.

Consider `CCC(C)[C@H]1CNC(=S)N1CCc1cc(C(F)(F)F)cc(C(F)(F)F)c1` (stereo not given in full), for which the activity change, negative = inhibition amounted to 177%.

For the compound `CCN(CC)C(=O)C1CCCN(c2ccc([N+](=O)[O-])cc2[N+](=O)[O-])C1` (stereo not given), the activity change, negative = inhibition is 58.3%.

On to `C[C@]12CC[C@H](O)CC1=CCC1C2CC[C@@]2(C)C1CCC21OCCO1` (stereo not given in full), for which the activity change, negative = inhibition worked out at 16.7%.

For the compound `Cc1cc(-n2c(C)cc(C(=O)CSc3nncn3C)c2C)no1`, the activity change, negative = inhibition is -18.2%.

With `CCOc1ccc2nc(SC3CC(=O)N(c4ccc(C)cc4)C3=O)sc2c1` (stereo not given), the activity change, negative = inhibition was found to be 30%.

As to `Cc1ccc(CNC(=O)c2ccc3c(=O)c(O)c(-c4ccc(C)cc4)[nH]c3c2)cc1`, the activity change, negative = inhibition was -14.3%.

As for `CCc1c(O)nc(SCC(=O)Nc2ccccc2)n(-c2ccccc2)c1=O`, the activity change, negative = inhibition came out at 80%.

On to `CN(C(=O)CSc1nc(-c2cccs2)nc2ccccc12)C1CCS(=O)(=O)C1` (stereo not given), for which the activity change, negative = inhibition is -119%.

For `CCN(CC)Cc1c(O)ccc2c1O/C(=C\C=C\c1ccccc1)C2=O`, the activity change, negative = inhibition was 60%.

Regarding `O=C(NCCc1ccccc1)c1ccc2c(c1)OCCO2`, the activity change, negative = inhibition was -2.38%.

Take `COc1ccc2c(c1OC)C(=O)N1c3ccccc3C(=O)N(c3ccccc3F)C21` (stereo not given): the activity change, negative = inhibition stood at 87.5%.

Turning to `CSc1nnc(-c2ccco2)n1-c1ccccc1`, the activity change, negative = inhibition was 31.8%.

With `CC(C)N1CCN(c2ccc(OCC3COC(Cn4cncn4)(c4ccc(Cl)cc4Cl)O3)cc2)CC1` (stereo not given), the activity change, negative = inhibition is 0%.

As to `COc1c(CC=C(C)C)cc(C2CC(=O)c3c(O)cc(O)cc3O2)cc1CC=C(C)C` (stereo not given), the activity change, negative = inhibition was determined as 50%.

Turning to `Nc1nc(N)c2cc(S(=O)(=O)c3ccc4ccccc4c3)ccc2n1`, the activity change, negative = inhibition worked out at 16.7%.

As for `C[C@@H]1CN([C@H](C)CO)C(=O)CCCn2nncc2CO[C@H]1CN(C)S(=O)(=O)c1ccc2c(c1)OCCCO2`, the activity change, negative = inhibition is -47.9%.

Turning to `O=C(NCCNC(=O)Oc1cccc2ccccc12)Oc1cccc2ccccc12`, the activity change, negative = inhibition was 41.7%.

As for `COc1cc(OC)c(OC)cc1CCC(C)NCCC(c1ccccc1)c1ccccc1` (stereo not given), the activity change, negative = inhibition is -33.3%.

Turning to `Cc1ccc(C)c(N2CCN(S(=O)(=O)c3ccc4[nH]c(=O)ccc4c3)CC2)c1`, the activity change, negative = inhibition turned out to be 4.54%.

Regarding `CC1(Cc2ccc(OC(F)(F)F)cc2)C(=O)Nc2c(Cl)ccc(Cl)c21` (stereo not given), the activity change, negative = inhibition came to 30%.

As to `Cc1csc(=O)n1CC(=O)OCC(=O)c1c(N)n(C)c(=O)n(C)c1=O`, the activity change, negative = inhibition was 10%.

On to `COc1ccc(CC(=O)Nc2ccncc2Cl)cc1`, for which the activity change, negative = inhibition was -54.2%.

As to `O=[N+]([O-])c1cccc(S(=O)(=O)NCc2ccncc2)c1`, the activity change, negative = inhibition is 14.3%.

For the compound `NS(=O)(=O)c1ccc(CNC(=S)NC(=O)c2ccco2)cc1`, the activity change, negative = inhibition stood at 40.3%.

Turning to `c1ccc(-c2noc(-c3ccc4ccccc4c3)n2)nc1`, the activity change, negative = inhibition was -2.38%.

With `Cc1ccc(-c2nc(-c3ccccn3)no2)cc1`, the activity change, negative = inhibition was -90.9%.

For the compound `CCOC(=O)c1c(NC(=O)c2nn(CC)cc2Br)sc(C)c1C`, the activity change, negative = inhibition is 16.7%.

Source of the values: PubChem BioAssay AID624133 (Broad Institute, 2012).
